Whole data set: some 39,000 sequences, median “fluorescence intensity (a.u.)” near 4,300, cut for the highest 2% near 39,000. This excerpt belongs to a sample that is enriched for the highest values.
Target: T1, OsSMF1 (Oryza sativa, UniProt Q6ZLB0 1-436)
T1 sequence: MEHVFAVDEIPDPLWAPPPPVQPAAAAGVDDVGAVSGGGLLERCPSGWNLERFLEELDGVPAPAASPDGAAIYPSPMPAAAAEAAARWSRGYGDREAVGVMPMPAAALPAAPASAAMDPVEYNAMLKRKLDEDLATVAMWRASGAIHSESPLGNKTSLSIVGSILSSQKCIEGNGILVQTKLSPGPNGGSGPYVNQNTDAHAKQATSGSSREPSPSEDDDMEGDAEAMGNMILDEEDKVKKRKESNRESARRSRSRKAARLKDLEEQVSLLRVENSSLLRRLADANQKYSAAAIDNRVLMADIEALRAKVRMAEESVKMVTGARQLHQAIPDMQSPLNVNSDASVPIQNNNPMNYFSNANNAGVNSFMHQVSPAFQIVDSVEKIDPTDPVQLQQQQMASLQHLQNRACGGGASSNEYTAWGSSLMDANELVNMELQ
Assay: protein-binding microarray (RPBM); PBS, 2% BSA, 51.3 ng/ul salmon testes DNA, 50 uM zinc acetate, 200 nM TF, 25 C, 1 h; high values mean tight binding
Conditions: protein: recombinant; tags: N-terminal polyhistidine and DsRed monomer fusion (pET32a); chain copies: 2; label: CyDye5-dUTP incorporated in the synthesized complementary strand; 3' TTTTT single-stranded linker to array surface; dsDNA, one strand shown
Procedure, shortened: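 An Axon 4000B scanner gave the binding signal as per-feature fluorescence intensity in arbitrary units. This followed washing of a custom Agilent array that had been incubated for 1 h at 25 °C with 200 nM protein in PBS, 2% BSA, salmon testes DNA and 50 µM zinc acetate. The proteins were transcription factors fused at the N-terminus to polyhistidine and DsRed, expressed in E. coli BL21-CodonPlus and purified on Ni–NTA.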

Sequence	binding signal
AGATTAGGTTGCTGTAGCCATGACTGTGAGTTGTGACTAGCGGAGTCACCTAGTGCAG	4030 fluorescence intensity (a.u.)
TTGTATTTTGGAAATATGACGCATTAGATGTTTTATATATCGGAGTCACCTAGTGCAG	3570 fluorescence intensity (a.u.)
CTCCCTTCCCTTCCCTTCCTCTCGCCGAACCAACGCGGAACGGAGTCACCTAGTGCAG	3360 fluorescence intensity (a.u.)
TCCGTTCTGTTTATGAATAACGGTCGAAAACGTAATAACCCGGAGTCACCTAGTGCAG	46300 fluorescence intensity (a.u.)
AATCGATTCTCCACTACTCTCTCGTCATTGTTCCCATGTTCGGAGTCACCTAGTGCAG	3270 fluorescence intensity (a.u.)
GATGTTCAGATGTACAACAGTAATTTGATTGCATCGGCTTCGGAGTCACCTAGTGCAG	3270 fluorescence intensity (a.u.)
TAATTAAATTGTCATATCACTTCTTAACTTATTGGACTAACGGAGTCACCTAGTGCAG	3220 fluorescence intensity (a.u.)
GAAACCTGATGATGCTTGATGGAAATCCATTAGACAGCGTCGGAGTCACCTAGTGCAG	4580 fluorescence intensity (a.u.)
GACCCCGGTTTTGTCCCACGTGGCGGCTGACTCAGCGTGGCGGAGTCACCTAGTGCAG	22500 fluorescence intensity (a.u.)
GAATTAGCTTGATTGACAGAAACAAATGGCTACAACTACACGGAGTCACCTAGTGCAG	65500 fluorescence intensity (a.u.)
GGTTTTGGAGAGCGGTTTCACTGACGTGGCAGTGTTGACCCGGAGTCACCTAGTGCAG	22900 fluorescence intensity (a.u.)
AGGTACGTAAATTTTATATATTCCATATGAGCTCTAAATACGGAGTCACCTAGTGCAG	3580 fluorescence intensity (a.u.)
ATTGGTATGGTATATTCATACCATAACATAAGAACAATAACGGAGTCACCTAGTGCAG	21200 fluorescence intensity (a.u.)
TCAATGATATTTATGTGTGTGACATGTATGTCGAGTTCGTCGGAGTCACCTAGTGCAG	4360 fluorescence intensity (a.u.)
GACACTTACAAGCACTGCGGCGTTACCATTTTATGGAACTCGGAGTCACCTAGTGCAG	3220 fluorescence intensity (a.u.)
GTGATCTTTCCACATACAGAGAGAGAGAGAGCTTGGGATTCGGAGTCACCTAGTGCAG	40900 fluorescence intensity (a.u.)
GATGTGCGATAGCAGAATGGTGCTAAGTGAGTCACATCGTCGGAGTCACCTAGTGCAG	3970 fluorescence intensity (a.u.)
GAAGGAATTGGATTGAATCAGAAAGGGGATCGATTCGATGCGGAGTCACCTAGTGCAG	45200 fluorescence intensity (a.u.)
AATCATCCGCCCCAGGCCCCAGCCACGTCGTCCAGATCGCCGGAGTCACCTAGTGCAG	6410 fluorescence intensity (a.u.)

Sequence	binding signal
TTCTCCCTCTACTATTGCTGACGCCACCAACGCCCATGTGCGGAGTCACCTAGTGCAG	13500 fluorescence intensity (a.u.)
GGCGGAGACGCGGGCGTGGCTCGGCGGCCTGCTAGTGTGACGGAGTCACCTAGTGCAG	3340 fluorescence intensity (a.u.)
TGATACATTACTCAAGGAAACAGTCACACAGTCTATCACGCGGAGTCACCTAGTGCAG	3200 fluorescence intensity (a.u.)
CGCCGGCACAGCGACATAGCTGACGTCGACGATGCTCACTCGGAGTCACCTAGTGCAG	5350 fluorescence intensity (a.u.)
CAGGGGCATTTCCGTAAACTCCCACGTGGCACAGATACGGCGGAGTCACCTAGTGCAG	13200 fluorescence intensity (a.u.)
TCTGCCGCCGGCCGCGGCGAGGGATGGCATTGGCGTGGCGCGGAGTCACCTAGTGCAG	3550 fluorescence intensity (a.u.)
GGATGGACGTGTGGGGCCTCGCCGTCAGCATTTGCTCCTTCGGAGTCACCTAGTGCAG	4560 fluorescence intensity (a.u.)
TATTTGGTTTTGTAGGGGTTGGTTTGGGAAAATTGGAAAGCGGAGTCACCTAGTGCAG	4240 fluorescence intensity (a.u.)
CATCTAATTGCCACATAAGCGCCACGTCAACGACACGTTGCGGAGTCACCTAGTGCAG	41300 fluorescence intensity (a.u.)
GGTGTGGAGGGGTTGGACCAGAGCACGACGACGGCGAGGACGGAGTCACCTAGTGCAG	45100 fluorescence intensity (a.u.)
CGTGACGCGCAGCTCCCTGCAGCCGACCTGGCCACCCACACGGAGTCACCTAGTGCAG	3500 fluorescence intensity (a.u.)
AGAGCGATCTGATCGACCGAGTTGTGTCATGCCGTACTACCGGAGTCACCTAGTGCAG	4330 fluorescence intensity (a.u.)
CCTCCTCAACGCCGCCACCTCATCCGTCCATACAGCGCCGCGGAGTCACCTAGTGCAG	7110 fluorescence intensity (a.u.)
GCGTGCGCGTCGACGTCGTCACCGCCGTCCACGGCGTAGTCGGAGTCACCTAGTGCAG	5680 fluorescence intensity (a.u.)
GCATGCATTGCCTCTTGCTCGCCTACGTGGTAATGAAAACCGGAGTCACCTAGTGCAG	6560 fluorescence intensity (a.u.)
CACATCGAACGGTCCAAGAACAACCACATCACCAATGTGCCGGAGTCACCTAGTGCAG	3710 fluorescence intensity (a.u.)
AGTGTCAGTACACACACTAGCTTCTCTCACCGGCTCTCCGCGGAGTCACCTAGTGCAG	3210 fluorescence intensity (a.u.)
TTGTTTCACCGCTTACGCCACGTGCGCCGCTCAGCTGTATCGGAGTCACCTAGTGCAG	9840 fluorescence intensity (a.u.)
CGCTGGTGAAGTGGTGATGCGCCTAATCGTTTTCTTCGCGCGGAGTCACCTAGTGCAG	3260 fluorescence intensity (a.u.)

Sequence	binding signal
GTTAGTGCCACGTGGCGCCTTCCCATTCGACCGCCGCCCGCGGAGTCACCTAGTGCAG	42100 fluorescence intensity (a.u.)
TGATTTTGTTTTAATACATGCAATCTTTCGATCCAATGGCCGGAGTCACCTAGTGCAG	24000 fluorescence intensity (a.u.)
AGAAGAAGAGGAAGCTGTGGGTCAGGTGGGTTTCCGCCCACGGAGTCACCTAGTGCAG	41300 fluorescence intensity (a.u.)
GTCCAATTTAATGCTGACGTTGCTGATGGAATGCCGTGGACGGAGTCACCTAGTGCAG	10500 fluorescence intensity (a.u.)
AACGTCAAGTACTCACGTGGTCCACGAATATTTAAGCCTACGGAGTCACCTAGTGCAG	4480 fluorescence intensity (a.u.)
TTCTCAGCCAATCCCCAGCTCACACGTGCCAACTCTTCCACGGAGTCACCTAGTGCAG	7630 fluorescence intensity (a.u.)
TCAATAATGTGTGCGTGACCTGGGCAAGTGGCGGTAGCAACGGAGTCACCTAGTGCAG	3540 fluorescence intensity (a.u.)
TCAGTAGGCCAGTAGCTAGCTGCTGCCTTCACACATCAATCGGAGTCACCTAGTGCAG	3160 fluorescence intensity (a.u.)
TAGAGCGCCACATGACATCTTAGAAGCGTTTGTAGGAGTACGGAGTCACCTAGTGCAG	30400 fluorescence intensity (a.u.)
GTTCAGAATGTGGTGGCGACGTAAGGTGATTTGGAAGGCGCGGAGTCACCTAGTGCAG	43500 fluorescence intensity (a.u.)
CCAATTTGACGTGAAATGTTTAGATGATCTCTTGCCAGTACGGAGTCACCTAGTGCAG	3150 fluorescence intensity (a.u.)
GTCGCCGCCGCTCCTCCACCCCACGTGCCCCTCGTGGTGGCGGAGTCACCTAGTGCAG	4350 fluorescence intensity (a.u.)
TTAATAGTATAGTAAGCAATTGTTGTATGAATTGGCTATTCGGAGTCACCTAGTGCAG	27200 fluorescence intensity (a.u.)
AATTTGGATTTGAATTATATCTGATTCAAATTTGAATTTGCGGAGTCACCTAGTGCAG	3270 fluorescence intensity (a.u.)
TTACTAGTACATTTAATATATTTATTTAATGTATTTGTATCGGAGTCACCTAGTGCAG	3140 fluorescence intensity (a.u.)
GATGGAGACCCTGTGCGAACTGACAGTAATAGGGCTGGAACGGAGTCACCTAGTGCAG	39400 fluorescence intensity (a.u.)
ATATTCTGATATGTCAATATTATTGTGTATGATTGATTGTCGGAGTCACCTAGTGCAG	46700 fluorescence intensity (a.u.)
TCCCGCCACAAGCAACCAAGAAATCAAGAAACCGTTTCAGCGGAGTCACCTAGTGCAG	19600 fluorescence intensity (a.u.)
